EP2 antag: blocks the human prostaglandin E2 receptor EP2; P43116; 260,000 compounds, 0.52% hits; AID 1422; C6 glioma cells expressing human EP2, cAMP TR-FRET; cells stimulated with saturating PGE2; inhibition, % at 25 µM;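 active = percent inhibition above 40 after rounding to a whole number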;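 note: rat C6 glioma host cells with rolipram phosphodiesterase inhibitor present; the protocol text gives 20 µM as final concentration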
Target sequence (P43116 whole entry, looked up): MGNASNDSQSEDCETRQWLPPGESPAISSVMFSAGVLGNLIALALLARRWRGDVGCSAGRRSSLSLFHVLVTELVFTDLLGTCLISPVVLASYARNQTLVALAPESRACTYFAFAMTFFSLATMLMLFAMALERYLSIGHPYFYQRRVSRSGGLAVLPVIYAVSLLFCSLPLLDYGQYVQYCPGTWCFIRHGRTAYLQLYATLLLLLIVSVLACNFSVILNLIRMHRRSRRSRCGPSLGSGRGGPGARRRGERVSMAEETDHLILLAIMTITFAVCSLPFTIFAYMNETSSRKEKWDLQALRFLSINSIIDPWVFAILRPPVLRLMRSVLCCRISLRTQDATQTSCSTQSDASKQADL
EP2 modulator: modulators of human EP2 prostaglandin E2 receptor; AID 940; 260,000 compounds, 0.83% hits; induction, % at 25 µM; EP2-expressing cells, cAMP HTRF FRET, PGE2 co-stimulation; P43116;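 active = compounds whose cAMP rise, as percent of the full-agonist control response, exceeds 60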;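 note: rat C6 glioma line stably carrying human EP2 under a CMV promoter; the protocol text gives 20 µM as final concentration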
CHT block: inhibits the human high affinity choline transporter | Q9GZV3 | CHT-expressing cells, membrane potential dye, choline response; active compounds read low | B-score at 10 µM | 310,000 compounds, 0.86% hits;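 active = B-score over 3 SD under the library average, and starting fluorescence ratio not unusually high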;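 note: choline stimulus applied at its EC90 after an EC20 pre-addition; B-score computed on integrated fluorescence ratio after choline addition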
CHT PAM: allosterically activates the human high affinity choline transporter; CHT-expressing cells, membrane potential dye, choline EC20; active compounds read high; LV-AA mutant CHT in HEK293 cells; B-score at 10 µM; 310,000 compounds, 0.49% hits;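 active = initial fluorescence not abnormally high and integrated response B-score, plate-corrected, over 3 SD above library mean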
CHT activ conf: confirmation of human choline transporter (CHT) activators. AID 504833. activation, % at 10 µM. CHT-expressing cells, membrane potential dye fluorescence (FDSS); % of choline EC20–EC90 response window; HEK293 expressing CHT LV-AA mutant; choline added at its EC20. 2,500 compounds, 91% hits. shares compounds with CHT PAM;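 active = primary screen active, with duplicate mean activation above negative control mean plus 3 SD, cut at about 11% in these data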
HEK293 MP dye: counter-screen for CHT activators: effect in parental HEK293 cells | shares compounds with CHT PAM | membrane potential dye fluorescence (FDSS); measured after EC20 choline addition | ratio readout change at 10 µM, hits read low | 2,500 compounds, 62% hits;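 active = duplicate-averaged ratio beyond 3 SD from buffer wells, up or down, though filed actives are nearly all decreases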
Hits are given with their value; 0 = inactive; - = no result shown; ! = a repeat was not active. An excerpt weighted towards active compounds, which were near 2% of everything screened.

SMILES	EP2 antag	EP2 modulator	CHT block	CHT PAM	CHT activ conf	HEK293 MP dye
CCc1nc(NCC(C)C)c(C#N)c2c1COC(C)(C)C2	0	0	0	0	-	-
COc1ccc(CNCCC(c2ccc(F)cc2)c2ccc(OC)cc2)cc1 (stereo unspecified)	0	0	0	0	0	0
O=C(CN1CCC(n2nnc3cc(C(F)(F)F)ccc32)CC1)NCc1ccccc1F	0	0	-	-	-	-
CN(C)CCNCC(=O)NCc1ccco1	0	0	-	-	-	-
CCCn1c(=N)c(C#N)cc2c(=O)n3cccc(C)c3nc21	0	0	0	8.32	49.4	-38.3
COc1cc(C(CC(=O)N2CCCC2)c2c(OC)cc(OC)c3c(-c4ccccc4)cc(=O)oc23)cc(OC)c1OC (stereo unspecified)	0	0	0	0	-	-
Cc1cc(N2CCOCC2)nc2ccccc12	0	0	0	6.5	45	-51
CCN1CCc2c(sc(NC(=O)c3ccc(S(=O)(=O)N4CCOCC4)cc3)c2C(N)=O)C1	0	0	0	7.8	38	-41
COc1ccc(/C=C/C(=O)NCCCN2CCCC2)cc1	-	-	0	0	-	-
CC1CCc2ccc(F)cc2N1S(=O)(=O)c1cccs1 (stereo unspecified)	0	0	0	0	-	-
N=c1n(CCN2CCCC2)c2ccccc2n1CC(O)c1ccco1 (stereo unspecified)	0	0	0	0	38	-25
Cc1cc(NCC(C)(C)CN(C)C)n2nc(-c3cccs3)cc2n1	0	0	-	-	-	-
Cn1c(=O)[nH]c(=O)c2c1nc(N1CCN(c3ccccc3)CC1)n2CCSc1ncccn1	0	0	0	0	37	0
COc1ccc(-c2cn(-c3ccc(OC)cc3)c3[n+]2-c2ccccc2CC3)cc1	0	0	0	9.51	52.5	0
COc1ccc2c(c1)c(C(=O)CN1CCC3(CC1)OCCO3)c(C)n2C	0	0	0	6.42	14.6	-40.6
CC(=O)c1cccc(NC(=O)c2cc3ccccn3n2)c1	-	0	0	0	34.5	-27.5
O=C(C1CC(=O)N(c2ccc(F)cc2)C1)N1CCn2c(nnc2C2CC2)C1 (stereo unspecified)	-	0	-	-	-	-
COc1ccc2c(c1)c(C(=O)CN1CCC(C(N)=O)CC1)c(C)n2C	0	0	0	6.33	65.1	-50.5
COc1ccc(S(=O)(=O)N2CCCCCC2)cc1C(=O)N(C)CCOc1ccccc1	-	-	0	6.5	27	0
O=C(COc1ncnc2ccccc12)N1CCN(C2CCCCC2)C(=O)C1	0	0	-	-	-	-
CN(CCO)S(=O)(=O)c1ccc2c(c1)C(=NNC(N)=O)c1cc(S(=O)(=O)N(C)CCO)ccc1-2	0	0	0	8.2	42	-43
COc1ccc2[nH]c(=O)c(CN(Cc3cccs3)C(=O)Nc3ccc(F)cc3)cc2c1	0	0	-	-	-	-
CCOc1ccc2[nH]c(=O)c(CN(CCO)C(=S)NCCCN(CC)CC)cc2c1	0	0	-	-	-	-
COc1ccc(C(CCNCc2ccc(N(C)C)cc2)c2ccccc2OC)cc1 (stereo unspecified)	-	-	0	0	-	-
COc1ccc(-n2cc(-c3ccccc3)[n+]3c2CCCCC3)cc1	0	0	0	6.51	55.2	0
SMILES	EP2 antag	EP2 modulator	CHT block	CHT PAM	CHT activ conf	HEK293 MP dye
CC(C)CN1CCN(Cc2cc(F)ccc2-n2cccn2)CC1CCO (stereo unspecified)	0	0	0	0	0	0
COc1cc(NC(=O)CSc2nnc(-c3ccccc3)n2C)cc(OC)c1	0	0	-	-	-	-
COc1ccc(CNCCC(c2ccc(OC)cc2)c2ccccc2OC)cc1 (stereo unspecified)	-	-	0	7.83	17.3	0
CC(C)n1c(=S)[nH]c2ccccc2c1=O	0	0	0	0	-	-
COc1ccc(-c2nnc(SCC(=O)N3C(C)CCCC3C)n2C)cc1 (stereo unspecified)	0	0	-	-	-	-
CCCn1c(=N)c(C#N)cc2c(=O)n3ccccc3nc21	0	0	0	6.95	47.9	-63.9
Cc1cc(N2CCN(c3ccc(F)cc3)CC2)nc2cc(O)ccc12	0	0	0	0	-	-
O=C(O)CCC/C=C\C[C@@H]1[C@@H](/C=C/[C@@H](O)COc2cccc(Cl)c2)[C@H](O)C[C@@H]1O	0	0	0	0	-	-
CCOC(=O)C(C)Sc1nc2c(c(=O)[nH]c(=O)n2C)n1CCc1ccccc1 (stereo unspecified)	0	0	0	0	-	-
COC(=O)C(Nc1ccccc1Cl)(c1cc(C)c(O)c(C)c1)C(F)(F)F (stereo unspecified)	0	0	0	0	-	-
CCc1cc2ccc(C)c(C)c2nc1SCC(=O)NCc1ccc2c(c1)OCO2	0	0	-	-	-	-
Cc1ccccc1OCC(=O)NCCS(=O)(=O)N1CCN(c2ccc(F)cc2)CC1	-	-	0	0	-	-
CCOC(=O)c1c(NC(=O)Cc2ccccc2)sc2c1CCN(CC)C2	-	-	0	0	34	-35
Cc1ccc(-c2cn(-c3ccccc3)c3[n+]2CCCS3)cc1	0	0	0	6.64!	50.0	-22.9
CC(=O)N1CCC(=NNc2ccnc3cc(Cl)ccc23)CC1	0	0	0	0	40.6	-23.9
CC(C)NC(=O)CSc1nnc(-c2ccco2)n1Cc1ccccc1	0	0	-	-	-	-
CCCCCC(=O)Cc1cc(O)cc2c1C(=O)Oc1cc(O)c(C(=O)O)c(CCCCC)c1O2	0	0	0	0	30	-50
CC1CCCC(NC(=O)CCNC(=O)c2ccc(Cl)cc2)C1C (stereo unspecified)	-	-	0	0	-	-
CCn1cc(CN(CCN(C)C)Cc2cccs2)c(C)n1	0	0	-	-	-	-
COc1ccc2nc(N3CCOCC3)cc(C)c2c1	0	0	0	8.4	58	-57
N#Cc1c(=O)c2nc(NCc3ccccc3)ncc2n2ccccc12	0	0	0	0	24.2	-39.9
O=C1CCC(NC(=O)c2ccccc2)C(=O)N1 (stereo unspecified)	0	0	0	0	-	-
CN(C)c1cccc2c(/C=N/O)ccc(N(C)C)c12	0	0	0	0	49.9	-41.5
CCC1C(=O)C(CC)C(c2ccccc2)NC1c1ccccc1 (stereo unspecified)	-	-	0	0	-	-
CCOC(=O)C1(Cc2cccc(OC)c2)CCN(Cc2cccc3cnccc23)CC1	0	0	0	0	22	0
SMILES	EP2 antag	EP2 modulator	CHT block	CHT PAM	CHT activ conf	HEK293 MP dye
CN1Cc2c(N3CCOCC3)nc3sc(C#N)c(N)c3c2CC1(C)C	0	0	0	0	49.5	-55
CCOc1ccc(-c2nnn(CC(=O)Nc3ccc4c(c3)OCO4)n2)cc1OCC	0	0	-	-	-	-
Cc1nc2ccc(NC(=O)c3ccc(=O)[nH]c3)cc2s1	-	-	0	0	33.3	-39.3
Cc1cc(C)c2cc(C#N)c(SCC(=O)N3CCCCC3)nc2c1	0	0	-	-	-	-
COc1cc2[nH]c(=O)c(C(=O)NCCN3CCCCC3)c(O)c2cc1OC	0	0	-	-	-	-
CC1(C)CC(NC(=O)c2ccccc2C(=O)NC2CC(C)(C)NC(C)(C)C2)CC(C)(C)N1	0	0	0	0	-	-
c1ccc2c(N3CCCCC3)nc(N3CCOCC3)nc2c1	0	0	0	6.7	40	-44
Cc1ccc(Cl)cc1NC(=O)CN1C(=O)CSC1=O	0	0	-	-	-	-
COc1ccc(Cl)cc1C(=O)Nc1ccncc1	-	-	0	0	59.9	-42.1

Bioassay records as filed in PubChem BioAssay.
